Assay results taken from the OligoGym collection.

The sequences below were run against USO1 (assay: pooled miR-30 sensor sort-seq; sequence = guide strand). Conditions: shRNA.
Note: reference of the scale not given here.

Sequence	sensor-assay potency score (higher = more potent)
TTATAGTCTCGGTCTCTCCTTG	0.0783
TTATCATTGAAATAAATCGAAA	-1.61
TTTTAATGTAGAAACCTGCTGC	0.733

Each sequence was assayed against USP2 in the same assay as above. Conditions: shRNA.

Sequence	sensor-assay potency score (higher = more potent)
TATTTTCTCCACATCTGTCGGC	0.643
TTGGTGAAGAGCCTCATGCAGT	-0.823
TTCTCCACATCTGTCGGCCTTT	-0.4
TTTTGCAAACTCTTCCACGAGG	-0.596
TGAAAGTGTGCCATTCTCCTGT	0.787
TTAGGTCTCAGTGTCACTCGGT	0.557
ATTGAGTTCATGAAGCACGTGT	0.753
TAGGTCTCAGTGTCACTCGGTT	-0.44
TAGATATTTTCTCCACATCTGT	-1.14
TAGTTTTGCAAACTCTTCCACG	-0.662
TAGAACAGTAACCACAATCTGT	-0.00783

What follows are sequences tested against USP43 in the same assay as above. Conditions: shRNA.

Sequence	sensor-assay potency score (higher = more potent)
TAGCACCTTGCTCTCACTGTGG	-0.424
TTGCACAAAGCTTTGACCTAGA	0.359
TTTGCACAAAGCTTTGACCTAG	0.51
TTCGGAGACAAATAGCTGCAGG	-0.652
TTGCTGTGTTTGGACCATCTGA	-0.995
TAGAACAGGATATAAGCCCCTC	-0.232
TACTCCACCAACTCGACGGAGG	-1.32
TCGTACAGGAAGTCCAGCGGGT	-0.327
TAGGTAGGGACACACACAGGAA	-1.19
TTTCCTTGAGTTTCCTTGCTGT	0.819
TTGCTGAGGATAGACTGCTGGA	-0.504
TGTAGAACTGAAAACATTCATC	-0.712

These sequences were tested against USP44 in the same assay as above. Conditions: shRNA.

Sequence	sensor-assay potency score (higher = more potent)
TAACTTGATACTCCAATTCCTG	-1.33
TACAACATTCAGAACTTGTTTG	-0.39
TATAAAACAAGATATAAGCTTG	-0.0233
TATCATTCAGAACATAATCATC	-1.41
TATCTTTTGCTGGTGATGCTGG	-0.299
TTGCAGTGTACCCAGAACCCTC	-1.01
TACGCTTTGAGTTACACTGGTC	0.148
TTGATTTGTTGTCACATGCAAG	-1.1
TTGCACAAGTTCATCATCCGAG	0.487
TTGATCTTCACTTTGAAGCAGA	-0.107
TTTGATATACTACTGTATCTGT	0.327
TTGCAGTCCACACAGTGCCATT	-1.55
